Laboratory results reported in the supplement of paper PMC3545927.
The other results are listed elsewhere or left out. No count for the full screen is at hand.

Target: furin, P09958
Experiment: furin cleavage Z-score vs untreated control; higher = more cleavage, active = 3.5 or more, inactive = 1 or less, 8 variable residues between constant flanks
Summary of the method: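 Cleavage by purified furin was measured on 8-mer peptides fused to a cDNA oligonucleotide and held on magnetic beads by their N-terminus. Reactions (0.01 ml, 1:10 enzyme:substrate) ran 7.5, 15 or 30 min in 50 mM HEPES pH 7.5 with CaCl2 and NaCl. Released DNA was adapter-tagged by PCR and sequenced, with read counts giving abundance. Log counts versus furin-free reactions were lowess-adjusted and scaled by median absolute deviation to give the cleavage Z-score.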

Sequence of furin, P09958 (P09958 whole entry): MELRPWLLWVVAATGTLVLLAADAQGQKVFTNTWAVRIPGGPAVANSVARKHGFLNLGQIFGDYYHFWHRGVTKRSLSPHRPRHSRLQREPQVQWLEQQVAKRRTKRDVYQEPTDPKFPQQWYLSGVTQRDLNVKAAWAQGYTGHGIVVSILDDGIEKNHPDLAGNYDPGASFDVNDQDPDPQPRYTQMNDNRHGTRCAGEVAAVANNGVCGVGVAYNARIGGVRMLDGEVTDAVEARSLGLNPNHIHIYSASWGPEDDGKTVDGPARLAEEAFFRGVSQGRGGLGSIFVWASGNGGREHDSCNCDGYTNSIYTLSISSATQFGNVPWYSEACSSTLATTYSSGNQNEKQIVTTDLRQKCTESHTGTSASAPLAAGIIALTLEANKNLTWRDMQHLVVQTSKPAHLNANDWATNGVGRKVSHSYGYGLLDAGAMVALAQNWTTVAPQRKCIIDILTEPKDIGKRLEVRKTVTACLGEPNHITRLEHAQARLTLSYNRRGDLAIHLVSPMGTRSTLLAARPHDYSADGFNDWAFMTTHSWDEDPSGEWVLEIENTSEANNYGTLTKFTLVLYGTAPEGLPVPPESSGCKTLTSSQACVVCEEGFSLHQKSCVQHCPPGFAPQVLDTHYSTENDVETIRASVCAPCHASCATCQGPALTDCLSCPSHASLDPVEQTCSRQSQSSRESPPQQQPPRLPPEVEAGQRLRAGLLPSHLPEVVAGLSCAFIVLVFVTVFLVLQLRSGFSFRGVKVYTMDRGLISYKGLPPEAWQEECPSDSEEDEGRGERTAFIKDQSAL

Row | Sequence | furin cleavage Z-score (7.5 min) | furin cleavage Z-score (15 min) | furin cleavage Z-score (30 min)
1 | CAEVVTSTWRAGNASASA [HC2253] | 0.989 (inactive) | 0.48 (inactive) | 1.66
2 | CATTPASGSWAGNASASA [HC41] | -0.916 (inactive) | -1.61 (inactive) | -1.23 (inactive)
3 | CADDMEECSQAGNASASA [HC1811] | 0.222 (inactive) | -0.945 (inactive) | -0.707 (inactive)
4 | CARRRRKKARAGNASASA [FS-2790] | 1.33 | 1.06 | 0.0674 (inactive)
5 | CARRRRDATRAGNASASA [FS-1970] | 13.2 (active) | 14.6 (active) | 10 (active)
6 | CARRRRQAERAGNASASA [FS-2793] | 10.1 (active) | 11.9 (active) | 8.27 (active)
7 | CANAVAYYRGAGNASASA [HC867] | -0.298 (inactive) | 0.148 (inactive) | 1.73
8 | CARRRKSLKTAGNASASA [FS-2783] | 0.0718 (inactive) | 1.16 | 2.47
9 | CAKRERNKRSAGNASASA [FS-1637] | 12.5 (active) | 14.4 (active) | 10.7 (active)
10 | CARVRRNAKKAGNASASA [FS-1978] | 6.72 (active) | 5.97 (active) | 7.62 (active)
11 | CAGPVRLKKKAGNASASA [FS-1527] | -0.8 (inactive) | -1.68 (inactive) | -0.907 (inactive)
12 | CARVRKSLKKAGNASASA [FS-2534] | 0.916 (inactive) | 3.69 (active) | 5.83 (active)
13 | CARVRKSKGKAGNASASA [FS-1802] | 0.157 (inactive) | -1.05 (inactive) | 0.116 (inactive)
14 | CARVRRNKRSAGNASASA [FS-1275] | 11.3 (active) | 10.9 (active) | 9.58 (active)
15 | CADSVIDCNTAGNASASA [HC885] | 0.968 (inactive) | 0.824 (inactive) | 1.02
16 | CAASGVLTTSAGNASASA [HC1511] | -1.03 (inactive) | -0.000581 (inactive) | -0.909 (inactive)
17 | CAMEECSQHYAGNASASA [HC1769] | 0.65 (inactive) | 1.28 | 2.12
18 | CAGVPPLRAWAGNASASA [HC1617] | 0.794 (inactive) | 0.986 (inactive) | 0.446 (inactive)
19 | CARKPRDLELAGNASASA [FS-2038] | 8.14 (active) | 11 (active) | 10.9 (active)
20 | CARKSRDMEIAGNASASA [FS-2980] | 0.641 (inactive) | -0.334 (inactive) | 1.3
21 | CAQPEYDLELAGNASASA [HC1548] | 1.74 | 0.744 (inactive) | 0.874 (inactive)
22 | CARKPRDYTIAGNASASA [FS-2695] | 0.48 (inactive) | 0.851 (inactive) | 3.93 (active)
23 | CAVTPIDTTIAGNASASA [HC1436] | -0.162 (inactive) | -2.25 (inactive) | -0.263 (inactive)
24 | CARKPRPLDPAGNASASA [FS-2563] | 1.12 | 0.612 (inactive) | 0.941 (inactive)
25 | CAAAVTSPLTAGNASASA [HC1058] | 0.302 (inactive) | -1.38 (inactive) | -0.302 (inactive)
26 | CARNSTGLYHAGNASASA [HC258] | 0.587 (inactive) | -0.804 (inactive) | -0.846 (inactive)
27 | CATTALVMAQAGNASASA [HC325] | 0.431 (inactive) | -0.525 (inactive) | -0.108 (inactive)
